In PMC4336329 (PLoS ONE, 2015):
Screen size: about 310,000 compounds; about 2,200 (0.71%) showed an effect of 50% or more. The effect is printed as a negative number. This is one part of a sample in which strong results are shown more often than they occur.

The molecules below were run against human ether-à-go-go-related gene (hERG) potassium channel (human, UniProt Q12809) (assay: primary screen, population patch clamp on CHO cells stably expressing hERG; higher = less effect of the substance).
Sequence of human ether-à-go-go-related gene (hERG) potassium channel (Q12809 whole entry, looked up): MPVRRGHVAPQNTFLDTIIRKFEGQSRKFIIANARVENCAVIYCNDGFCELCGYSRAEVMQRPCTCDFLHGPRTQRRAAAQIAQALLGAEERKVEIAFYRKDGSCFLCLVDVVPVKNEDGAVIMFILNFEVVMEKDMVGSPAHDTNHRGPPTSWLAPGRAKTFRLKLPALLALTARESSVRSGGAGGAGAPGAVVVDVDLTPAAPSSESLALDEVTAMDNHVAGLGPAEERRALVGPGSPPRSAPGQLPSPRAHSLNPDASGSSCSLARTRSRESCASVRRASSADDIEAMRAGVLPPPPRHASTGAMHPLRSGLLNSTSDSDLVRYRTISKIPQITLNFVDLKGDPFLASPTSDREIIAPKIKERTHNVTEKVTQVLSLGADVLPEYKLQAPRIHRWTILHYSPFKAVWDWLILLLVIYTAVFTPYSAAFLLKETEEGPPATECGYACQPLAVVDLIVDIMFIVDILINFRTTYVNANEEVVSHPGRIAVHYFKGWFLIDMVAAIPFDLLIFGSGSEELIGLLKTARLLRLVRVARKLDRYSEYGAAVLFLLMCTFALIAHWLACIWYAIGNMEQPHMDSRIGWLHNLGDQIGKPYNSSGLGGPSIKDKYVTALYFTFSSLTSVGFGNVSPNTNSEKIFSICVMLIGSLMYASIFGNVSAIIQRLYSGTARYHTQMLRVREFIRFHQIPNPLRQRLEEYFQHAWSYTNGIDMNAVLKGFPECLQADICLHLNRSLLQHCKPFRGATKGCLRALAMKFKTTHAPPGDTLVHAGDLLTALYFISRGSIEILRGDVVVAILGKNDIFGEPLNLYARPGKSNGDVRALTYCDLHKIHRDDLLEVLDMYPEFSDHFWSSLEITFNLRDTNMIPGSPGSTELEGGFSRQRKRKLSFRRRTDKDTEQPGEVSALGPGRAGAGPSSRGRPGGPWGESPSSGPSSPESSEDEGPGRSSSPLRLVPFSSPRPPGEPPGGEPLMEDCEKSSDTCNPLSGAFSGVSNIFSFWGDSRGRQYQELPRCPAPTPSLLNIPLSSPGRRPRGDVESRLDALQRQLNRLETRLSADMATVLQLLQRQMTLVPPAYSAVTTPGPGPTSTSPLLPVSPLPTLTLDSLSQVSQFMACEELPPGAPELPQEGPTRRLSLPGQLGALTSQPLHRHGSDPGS

SMILES	hERG current change (%, negative = inhibition) at 1uM [%]
CC(=O)Oc1c(C)c2c3c(c1OC(C)=O)[C@@H](C)CC[C@@H]3[C@@H](C)C[C@H]2C=C(C)C	11.1
COc1ccc(C(=O)N2CCN(CCc3ccccn3)CC2)cc1.Cl	-66.6
Cc1ccc(NC(=S)NNC(=O)C2CC2c2ccc(C)cc2)cc1 (centres unmarked)	-10.4
Cc1ccc(C(=O)N/C(=C\c2ccccc2)C(=O)NCc2cccnc2)cc1	-41.8
Cc1ccc(N(CC(=O)NCc2cccnc2)S(C)(=O)=O)cc1C	12.4
c1ccc(CSc2nnc3ccc(-c4ccncc4)nn23)cc1	-12
Nc1c2c(nc3ccn(Cc4ccccc4)c(=O)c13)CCC2	-59
CCC(=O)c1ccc(OCC(O)Cn2nc(C)c(Br)c2C)cc1 (centres unmarked)	-100
Cc1cc(=O)[nH]c(N/N=C/c2cccc([N+](=O)[O-])c2)n1	9.49
COc1ccccc1CNC(=O)C1CCN(S(=O)(=O)c2ccc3c(c2)OCCCO3)CC1	-1.02
C#CCNC(=O)C1=C[C@H](c2ccc3c(c2)OCO3)C[C@H](OCCCCO)O1	15
CCOCCCN(C)C1CCN(C(=O)c2oc3ccccc3c2NC(=O)Cc2ccc(F)cc2)CC1	-85.2
N#Cc1c2c(c(Nc3ccc(O)cc3)n3c1nc1ccccc13)CCC2	11.7
CC(=O)Oc1ccc(/C(C)=N\N2CCN(Cc3ccc(Cl)cc3)CC2)cc1	-16.4
Cc1ccccc1S(=O)(=O)N(CC(O)CN1CCCCC1)c1ccccc1 (centres unmarked)	-71.2
O=C(CN1CCN(C(=O)c2ccco2)CC1)Nc1cc(Cl)ccc1Cl	-8.91
N#Cc1ccc(CN2CCN(C(=O)CCNS(=O)(=O)c3ccc(F)c(Cl)c3)CC2)cc1	-29.3
Cc1ccc(C)c(NC(=O)COC(=O)CNC(=O)c2ccccc2Cl)c1	9.98
Cc1cccc(NC(=O)CNC(=O)COc2ccc(-c3ccc(C#N)cc3)cc2)c1C	8.38
CCCN(CC(=O)Nc1ccccc1C)C(=O)C1CCN(c2ncnc3sc(C)c(C)c23)CC1	-56.5
CCOc1ccc(CN2CCC(n3nccc3NC(=O)c3ccccc3OC)CC2)cc1	-89.4
N=c1c(C(=O)NC2CCCC2)cc2c(=O)n3ccccc3nc2n1CC1CCCO1 (centres unmarked)	-94.4
CC(=O)NS(=O)(=O)c1ccc(NC(=O)C2C3C=CC(C3)C2C(=O)O)cc1 (centres unmarked)	7.33
CN(C)c1ccc(NC(=O)CN2CCN(c3ccc(F)cc3)CC2)cc1	-3.53
O=C(O)CN1CCN(c2ncc(C(F)(F)F)cc2Cl)CC1	12.6
COc1ccc(OC)c(C2C(C(N)=O)=C(C)Nc3nc(CCCO)nn32)c1 (centres unmarked)	15.5
CN(Cc1cnn(C)c1)C(=O)c1ccc(OC2CCN(CCc3ccccc3)CC2)cc1	-8.79

SMILES	hERG current change (%, negative = inhibition) at 1uM [%]
Cl.O=C(CCN1CCN(c2ccccc2F)CC1)c1ccc(Br)cc1	-40
O=[N+]([O-])c1ccc(N2CCN(Cc3ccc4c(c3)OCO4)CC2)nc1	-29.2
CCOC(=O)C1(CCOc2ccccc2)CCN(Cc2ccccc2OC)CC1	-37.2
Cc1oc(-c2ccc(Cl)cc2)nc1CN1CCCC(C(=O)NCc2ccco2)C1 (centres unmarked)	-56.4
CC(C)(C)c1ccc(C(=O)O/N=C(\N)c2ccccn2)cc1	13.9
CN1CCN(c2ccc([N+](=O)[O-])cc2NC(=O)c2ccco2)CC1	-22.4
CCCn1c(SCc2ccccn2)nc2c1c(=O)n(C)c(=O)n2C	16.5
COc1ccc(C(=O)N/C(=C/c2cccs2)C(=O)NCCCn2ccnc2)cc1OC	0.585
O=C(COC(=O)C12CC3CC(CC(O)(C3)C1)C2)Nc1ccc(Cl)cc1F	-1.56
COc1ccccc1OCC(=O)Nc1ccccc1C(=O)NC1CC1	1.98
COc1cc(-c2nc3n(n2)C(c2ccncc2)C2=C(CCCC2=O)N3)cc(OC)c1OC (centres unmarked)	26
Cl.c1ccc(Nc2c3c(nc4ccccc24)CCC3)cc1	-33.1
Cc1ccccc1N(CC(=O)NCc1ccc2c(c1)OCO2)C(=O)CCC(=O)Nc1ccccn1	6.43
O=C(NS(=O)(=O)c1ccccc1)c1ccccc1O	0.636
O=C(Nc1cccc(Cl)c1N1CCOCC1)c1ccco1	4.55
CS(=O)(=O)N(CC(=O)Nc1cccc(F)c1)Cc1ccccc1	20.1
CCOc1nc(-c2ccccc2)ccc1-c1noc(-c2cccnc2)n1	7.07
CCOC(=O)C1(CCOc2ccccc2)CCN(Cc2ccc(C(=O)OC)cc2)CC1	-15.5
COc1cc(OC)cc(C(=O)NCCCN2CCN(CCCNC(=O)c3cc(OC)cc(OC)c3)CC2)c1	-18.8
COc1ccc(CCN2CCCC(CN(C)C(=O)c3ccoc3)C2)cc1 (centres unmarked)	-32.6
CCOc1ccc(S(=O)(=O)NCCCN2CCOCC2)cc1	9.88
COc1ccc(C2=NN(C(=O)CSc3nnc(C)c(=O)n3N)C(c3ccco3)C2)cc1 (centres unmarked)	-0.0705
Cc1cc(N2CCN(c3ccccc3)CC2)n2ncnc2n1	-7.73
COc1cc(/C=C(\C#N)C(=O)Nc2ccccc2F)ccc1OCCN1CCOCC1	-25.6
CCOC(=O)C1(CCOc2ccccc2)CCN(Cc2ccc(C)s2)CC1	-65.4
CCOc1ccc(N(CC(=O)Nc2ccc(F)c(F)c2)S(=O)(=O)c2c(C)noc2C)cc1	2.37
